MCL1 BIM primary = MCL1-BIM-BH3 interaction inhibition (human); GST-MCL1 / FITC-Bim-BH3 fluorescence polarization; 320,000 tested, 0.68% active; inhibition, % at 10.9 µM; Q07820;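 active = inhibition above the mean inhibition of all tested compounds plus 3 SD, set per campaign, cut at about 40% in these data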;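 note: 0% = DMSO wells and 100% = unlabeled Bim-BH3 peptide control; higher means more loss of mP so more displacement of Bim peptide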
Target sequence (Q07820 whole entry, looked up): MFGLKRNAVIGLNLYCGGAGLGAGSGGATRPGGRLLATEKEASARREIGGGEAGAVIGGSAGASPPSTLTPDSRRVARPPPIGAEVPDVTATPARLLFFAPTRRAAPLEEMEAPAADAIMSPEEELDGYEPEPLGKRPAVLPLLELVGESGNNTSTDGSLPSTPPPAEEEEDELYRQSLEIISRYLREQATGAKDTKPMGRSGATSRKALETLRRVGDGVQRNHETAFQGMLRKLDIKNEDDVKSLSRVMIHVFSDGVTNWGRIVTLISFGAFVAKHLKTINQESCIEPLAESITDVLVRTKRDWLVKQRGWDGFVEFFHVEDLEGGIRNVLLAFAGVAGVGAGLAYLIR
GLD-1 TGE inh = GLD-1-TGE RNA interaction inhibition (C. elegans); purified GLD-1 + fluorescein TGE RNA, fluorescence polarization; inhibition, % at 5.96 µM; 320,000 tested, 0.44% active; AID 2280;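 active = percent inhibition above a per-plate cutoff, the plate mean of test compounds plus 3 SD, cut at about 30% in these data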;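 note: 0% = DMSO wells with GLD-1 and probe and 100% = wells lacking GLD-1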
Mcl-1 Bim block = human Bim-Mcl-1 interaction inhibition | Q07820 | Bead-based flow cytometry, Bim peptide-Mcl-1 binding | inhibition, % at 10 µM | 190,000 tested, 0.1% active | AID 1009; in the data active = inhibition above about 40%;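 note: 0% = no compound tracer wells and 100% = peptide blocker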
BCLXL inh = inhibitors of human Bcl-xL | Q07817 | GST-Bcl-xL / FITC-Bim BH3 peptide fluorescence polarization | inhibition, % at 10.9 µM | 320,000 tested, 0.7% active;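 active = inhibition above the mean of all tested compounds plus 3 SD, cutoff set per campaign, cut at about 30% in these data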;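 note: 0% = DMSO wells and 100% = unlabeled Bim-BH3 peptide competitor; inhibitors lower millipolarization by displacing the labeled peptide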
Target sequence (Q07817 whole entry, looked up): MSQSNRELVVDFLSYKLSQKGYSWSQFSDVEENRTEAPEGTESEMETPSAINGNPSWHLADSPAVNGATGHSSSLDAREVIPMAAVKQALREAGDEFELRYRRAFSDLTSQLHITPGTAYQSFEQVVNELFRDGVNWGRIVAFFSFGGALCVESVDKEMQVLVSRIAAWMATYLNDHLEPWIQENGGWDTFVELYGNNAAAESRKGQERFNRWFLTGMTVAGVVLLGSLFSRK
Mcl1-Noxa inh = disrupts binding of human Mcl-1 to Noxa peptide; Q07820; TR-FRET Mcl-1/Noxa peptide binding, 2 h; inhibition, % at 21.7 µM; 220,000 tested, 1.5% active;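 active = compounds that cut the protein-peptide binding signal by more than 50% relative to plate controls in a single-dose test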;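 note: His-tagged Mcl-1 with rhodamine Noxa BH3 peptide and terbium anti-His antibody; 0% = Mcl-1 plus Noxa peptide wells and 100% = peptide-only wells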
Mcl1 Bid PPI = Mcl-1/Bid interaction inhibition | 220,000 tested, 0.97% active | TR-FRET Mcl-1/Bid-Dy647 peptide binding, 1536-well | AID 1021 | Q07820 | inhibition, % at 21.7 µM;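 active = compounds that cut the binding signal by more than half at the single screening dose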;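 note: His-tagged Mcl-1 with europium anti-His antibody binding Bid BH3 peptide; 0% = Mcl-1 plus peptide wells and 100% = peptide-only wells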
The depositor's hits bear a star; / = no result shown; + = active, no number; ! = not active in a repeat. Most compounds without a hit are left out; they make up all but 2.3% or so of the library.

SMILES	MCL1 BIM primary	GLD-1 TGE inh	Mcl-1 Bim block	BCLXL inh	Mcl1-Noxa inh	Mcl1 Bid PPI
Cn1c(SCC(=O)Nc2cccc(F)c2)nc2c(c1=O)SCC2	-2.3	-5.8	/	-0.9	/	/
COC(=O)c1ccccc1NC(=S)N(Cc1ccc2c(c1)OCO2)Cc1cc2cc(OC)ccc2[nH]c1=O	6.1	-7.5	-3.0	2.2	-35.5	-19.3
Cc1ccccc1N1CCN(C(=O)C2CCC(=O)N(C3CCCC3)C2)CC1 (stereo not drawn)	-0.5	-0.8	/	0.8	/	/
COc1ccc(Cn2cc3c(-c4ccc(F)cc4)nnc-3c3cc(OC)c(OC)cc32)cc1	35.9	0.3	3.0	47.2*	30.3	-40.7
COc1ccc(N2CCN(C(=O)COC(=O)COc3cc(C)cc(C)c3)CC2)cc1	-4.8	1.1	/	2.4	/	/
Cc1cc(C)cc(NC(=O)[C@@H](NC(=O)c2ccco2)C(C)C)c1	-4.3	6.5	/	4.9	/	/
C=C(C)CNC(=S)N=Nc1c(O)[nH]c2ccc([N+](=O)[O-])cc12	15.3	2.7	2.0	21.0	65.5*	17.4
CC(=O)Nc1sc(N/N=C/c2ccc(C)cc2)nc1-c1ccc(C)cc1	12.1	-2.9	/	4.3	23.8	-37.7
O=C1C(=Cc2cccn2-c2ccccc2)C(=O)c2ccccc21	42.2*	105.0*	4.0	40.8*	102.0*	72.7*
C=CCn1c(SCc2ccc(C#N)cc2)nnc1-c1cccc(OC)c1	-20.6	3.2	-3.0	-2.6	4.7	94.6*
CCc1ccc(CCC(=O)Nc2ccc(C)cc2C)o1	5.4	4.4	-1.0	1.4	37.5	84.5*
CN(C)c1ccc(NC(=O)Cn2ncn3c(cc4ccccc43)c2=O)cc1	2.0	-0.4	0.0	3.9	75.9*	-49.2
CCCCNC(=O)[C@]1(C)CCC[C@@]2(C)C3CC[C@@]4(C)C[C@]3(CCC21)CC4=O (stereo partly drawn)	1.1	0.7	/	1.1	/	/
COCCn1cnnc1SCC(=O)Nc1cccc(S(=O)(=O)N2CCCCCC2)c1	-23.5	-1.4	-1.0	-7.2	1.6	53.8*
O=C1N=C(N2CCOCC2)S/C1=C\c1ccc(-c2ccccc2Cl)o1	31.3	-1.9	-3.0	40.0*	19.1	1.6
COc1ccc(C(=O)Nc2ccccc2)cc1NC(=O)c1ccc([N+](=O)[O-])cc1	9.5	8.6	/	7.7	/	/
CC(=O)NC(C)C(=O)OCC(=O)c1ccc(-c2ccccc2)cc1 (stereo not drawn)	-6.1	-1.8	5.0	-11.1	2.2	-4.5
CC(=O)Nc1sc(N/N=C/c2ccc(O)cc2)nc1-c1ccc(C)cc1	2.0	-5.3	/	3.9	89.2*	-85.3
OCCCc1nc2n(n1)C(c1cccs1)C=C(c1ccc(Br)cc1)N2 (stereo not drawn)	+	163.2*	2.0	188.8*	9.9	-5.0
Cc1ccc(S(=O)(=O)CCC(=O)OCC(=O)Nc2ncc(Cl)cc2Cl)cc1	17.1	15.4	-1.0	19.2	8.4	87.3*
CCOC(=O)C1=C(O)/C(=C\c2cc(C)n(-c3ccccc3F)c2C)N=C1C	37.1	28.8	-2.0	48.1*	-3.9	-20.5
COc1cccc2c(=O)c3ccccc3oc12	-3.0	-8.4	0.0	-4.6	-11.1	54.6*!
CCCc1nnc(SCC(=O)Nc2ccc(NC(C)=O)cc2)n1-n1cccc1	-7.6	1.2	/	-3.2	/	/
CC(C)OCCCNC(=O)c1ccc(Br)cc1	4.2	-1.2	-1.0	2.4	-7.0	2.8
O=[N+]([O-])c1ccccc1-c1ccc(/C=N/n2cnnc2)o1	13.9	-2.4	-2.0	7.7	18.0	-31.2
SMILES	MCL1 BIM primary	GLD-1 TGE inh	Mcl-1 Bim block	BCLXL inh	Mcl1-Noxa inh	Mcl1 Bid PPI
CCOc1ccc(C(=O)Nc2cccc(-c3nc4cccnc4o3)c2)cc1Cl	-8.8	0.6	0.0	-3.4	-3.7	50.9*
COc1ccc(NC(=O)CSc2nnnn2C2CCCCC2)cc1	3.4	-2.9	/	6.0	/	/
O=C(O)C1C2CCC(CC2)C1C(=O)N1CCN(Cc2ccc(F)cc2)CC1 (stereo not drawn)	11.0	7.0	/	2.6	/	/
CN(C(=S)NC(=O)c1ccccc1)c1c(N)n(Cc2ccccc2)c(=O)[nH]c1=O	7.1	-3.0	/	6.9	6.6	-35.1
O=C(O)CCc1nn2c3ccccc3n(CC(=O)c3ccccc3)c2nc1=O	-4.4	-1.1	3.0	1.0	28.5	73.6*
O=S(=O)(Nc1cc2nc3ccccc3nc2n1Cc1ccccc1)c1ccc(Cl)cc1	17.5	39.6*	-19.0	30.1	29.4	-14.6
COCCn1c(SCC(=O)NC(=O)NCc2ccccc2)nc2ccccc21	-2.6	-7.5	-1.0	-1.1	7.5	55.6*
CCCN(CCC)C(C(=O)Nc1cccc(OC)c1)c1ccccc1 (stereo not drawn)	-4.9	8.1	-1.0	0.5	-12.3	95.2*
COCc1cc(CN2CCCC(C(=O)Nc3ccc(-c4ccco4)cc3)C2)ccc1OC (stereo not drawn)	-1.3	-5.5	/	4.6	/	/
Cc1ccc(S(=O)(=O)Nc2c(C(=O)O)[nH]c3ccccc23)c(C)c1	7.2	-3.2	/	-1.9	/	/
N#CC1=C(N)C(C#N)(C#N)C(c2cccnc2)C2COCC=C12 (stereo not drawn)	27.9	22.9	-2.0	26.5	-2.4	-37.9
CC(C)c1ccc(C(=O)NNC(=O)C2C3CCC(C3)C2C(=O)O)cc1 (stereo not drawn)	-0.5	4.2	/	2.3	/	/
O=c1oc2cc(O)ccc2cc1-c1nc2c(s1)CCc1ccccc1-2	26.9	99.5*	/	36.6*	53.6*	-37.4
COc1ccc(C(=O)NCCCN2CCCC2=O)cc1	-0.3	4.1	-1.0	4.4	6.6	-9.7
CN1/C(=C\P(=O)(N(C)C)N(C)C)C(C)(C)c2ccccc21	46.8*	58.8*	0.0	45.5*	-0.9	-16.5
Cc1cc(NC(=O)CN2CCCCCCC2)no1	-8.2	5.8	-4.0	-0.1	20.9	64.3*
Cc1nnc(-c2cccc(Br)c2)c2cn(-c3ccc(Br)cc3)nc12	0.3	-6.6	-1.0	8.8	15.5	56.1*
CCN(CC)S(=O)(=O)c1cc([N+](=O)[O-])ccc1N=Nc1c(O)[nH]c2ccccc12	-5.4	4.0	-1.0	-1.3	7.4	51.4*
OCCNc1c2ccccc2nc2c(F)c(F)c(F)c(F)c12	31.9	16.1	-5.0	30.3*	10.9	-5.5
COCCCN=C1NN=C(c2cc(C)n(Cc3ccco3)c2C)CS1	2.7	-0.4	-2.0	0.0	16.9	-42.1
OCC1(CCc2ccccc2)CCN(Cc2cc(F)ccc2-n2cccn2)CC1	-4.2	1.9	0.0	4.2	15.2	-3.1
Cc1csc2nc(CSc3nc4ccccc4o3)cn12	19.6	3.2	-4.0	11.8	51.1*	20.3
Cc1ccc(CSc2nnc([C@@H]3CCCN3)o2)cc1	10.3	3.8	-1.0	7.0	49.5	62.5*
N#C/C(=C\c1ccc(C(=O)O)cc1)c1nc2sc3c(c2c(=O)[nH]1)CCCC3	/	/	/	/	74.0*	12.7
Cc1ccc(S(=O)(=O)N(C(=O)c2ccncc2)c2ccc(OC(=O)c3ccncc3)c3ccccc23)c(C)c1	4.0	21.6	-3.0	7.5	49.8	-54.5
N#CC1=C(N)N2C(=C(C#N)C1c1cccc(Br)c1)Nc1ccccc12 (stereo not drawn)	0.9	-2.1	-4.0	2.6	24.8	19.4
CCN(CCn1cccn1)C(=O)C1CCC(=O)N(CCN2CCOCC2)C1 (stereo not drawn)	-0.1	8.9	/	-6.0	/	/

Assay outcomes deposited in PubChem BioAssay by several laboratories.
